# Results published in paper PMC7862700, “An all-to-all approach to the identification of sequence-specific readers for epigenetic DNA modifications on cytosine”.
# Tests used:
# Assay in all cases: DAPPL (digital affinity profiling via proximity ligation, sequencing); 10 mM Tris-HCl pH 7.5, 50 mM NaCl, 1 mM DTT, 4% glycerol, room temperature, 30 min; GST-TFs on glutathione beads, 16-mer random dsDNA library, 0.1% formaldehyde crosslink after washing; high values mean tight binding
# Details in all cases: protein: recombinant; tags: N-terminal GST; dsDNA, one strand shown
# [1] = target: T1, FLI1 (Homo sapiens, UniProt Q01543 1-452)
# T1 sequence: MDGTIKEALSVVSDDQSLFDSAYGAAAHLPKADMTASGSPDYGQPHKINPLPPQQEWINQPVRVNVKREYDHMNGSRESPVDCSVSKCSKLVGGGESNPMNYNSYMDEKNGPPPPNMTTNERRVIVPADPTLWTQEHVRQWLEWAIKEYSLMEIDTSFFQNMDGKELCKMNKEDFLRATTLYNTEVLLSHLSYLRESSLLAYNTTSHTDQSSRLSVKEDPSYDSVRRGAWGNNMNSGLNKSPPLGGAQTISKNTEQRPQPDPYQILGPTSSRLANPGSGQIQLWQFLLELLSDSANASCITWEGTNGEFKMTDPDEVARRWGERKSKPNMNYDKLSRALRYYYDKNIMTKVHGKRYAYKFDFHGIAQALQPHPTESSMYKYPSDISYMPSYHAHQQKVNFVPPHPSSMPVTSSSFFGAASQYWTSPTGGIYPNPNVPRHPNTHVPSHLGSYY
# Outline: (§1)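 Binding signal is given per hexamer as its read frequency for a factor divided by its frequency in the tag-only sample. GST-fused human transcription factors were expressed in yeast, captured on glutathione beads, barcoded with DNA and pooled with that sample, then incubated with 200 nmole of a 16-mer random double-stranded DNA library in Tris/NaCl/DTT/glycerol buffer for 30 min at room temperature. The pools were then washed, crosslinked, proximity-ligated, amplified by PCR and sequenced on an Illumina NextSeq500.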
# [2] = target: T2, ELK1 (Homo sapiens, UniProt P19419 1-428)
# T2 sequence: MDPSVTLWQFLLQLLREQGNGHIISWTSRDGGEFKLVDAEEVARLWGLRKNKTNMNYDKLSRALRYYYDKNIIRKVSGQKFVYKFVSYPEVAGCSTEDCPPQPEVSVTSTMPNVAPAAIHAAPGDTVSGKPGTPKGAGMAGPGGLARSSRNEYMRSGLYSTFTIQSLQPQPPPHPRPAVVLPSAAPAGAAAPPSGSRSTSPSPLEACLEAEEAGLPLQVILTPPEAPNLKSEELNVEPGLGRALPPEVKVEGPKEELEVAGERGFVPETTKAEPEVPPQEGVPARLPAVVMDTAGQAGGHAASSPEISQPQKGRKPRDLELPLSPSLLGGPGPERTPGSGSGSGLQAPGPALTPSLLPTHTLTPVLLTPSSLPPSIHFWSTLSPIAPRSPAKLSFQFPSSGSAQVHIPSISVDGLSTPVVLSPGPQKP
# Outline: as §1
# [3] = target: T3, GABPA (Homo sapiens, UniProt Q06546 1-454)
# T3 sequence: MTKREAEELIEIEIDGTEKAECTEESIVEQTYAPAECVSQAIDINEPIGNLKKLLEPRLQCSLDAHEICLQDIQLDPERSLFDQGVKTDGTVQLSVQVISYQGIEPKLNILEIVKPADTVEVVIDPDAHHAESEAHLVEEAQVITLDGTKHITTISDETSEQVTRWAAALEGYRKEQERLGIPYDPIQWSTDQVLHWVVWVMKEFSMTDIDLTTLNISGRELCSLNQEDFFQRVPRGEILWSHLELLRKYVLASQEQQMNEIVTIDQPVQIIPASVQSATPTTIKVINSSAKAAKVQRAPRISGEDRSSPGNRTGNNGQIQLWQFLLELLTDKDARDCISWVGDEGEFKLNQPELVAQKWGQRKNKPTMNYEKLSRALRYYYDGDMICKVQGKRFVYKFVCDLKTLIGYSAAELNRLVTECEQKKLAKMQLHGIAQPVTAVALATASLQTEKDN
# Outline: as §1
# [4] = target: T4, ERG (Homo sapiens, UniProt P11308 1-479)
# T4 sequence: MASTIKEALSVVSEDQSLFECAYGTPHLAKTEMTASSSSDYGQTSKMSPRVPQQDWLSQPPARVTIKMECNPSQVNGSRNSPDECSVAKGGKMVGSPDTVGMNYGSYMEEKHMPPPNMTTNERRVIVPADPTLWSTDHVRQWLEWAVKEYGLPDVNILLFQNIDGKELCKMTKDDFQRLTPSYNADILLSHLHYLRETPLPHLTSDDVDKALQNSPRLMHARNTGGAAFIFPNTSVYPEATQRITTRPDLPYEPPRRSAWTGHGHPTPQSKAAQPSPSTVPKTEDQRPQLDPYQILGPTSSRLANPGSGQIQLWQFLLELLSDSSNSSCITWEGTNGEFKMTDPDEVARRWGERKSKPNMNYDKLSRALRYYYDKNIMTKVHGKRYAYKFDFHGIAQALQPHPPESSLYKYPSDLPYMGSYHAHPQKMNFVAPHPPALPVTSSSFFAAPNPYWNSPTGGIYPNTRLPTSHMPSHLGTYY
# Outline: as §1
# [5] = target: ELF1 (Homo sapiens, UniProt P32519 1-619)
# Outline: as §1
# [6] = target: T5, EHF (Homo sapiens, UniProt Q9NZC4 1-300)
# T5 sequence: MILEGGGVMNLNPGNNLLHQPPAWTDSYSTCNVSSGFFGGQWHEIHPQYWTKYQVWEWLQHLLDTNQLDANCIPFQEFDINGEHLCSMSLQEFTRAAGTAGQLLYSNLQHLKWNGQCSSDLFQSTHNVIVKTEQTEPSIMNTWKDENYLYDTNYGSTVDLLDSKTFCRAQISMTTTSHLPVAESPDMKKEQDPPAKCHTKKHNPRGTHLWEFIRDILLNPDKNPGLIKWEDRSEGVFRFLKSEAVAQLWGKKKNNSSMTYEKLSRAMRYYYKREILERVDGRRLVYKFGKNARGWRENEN
# Outline: as §1
# [7] = target: SPI1 (Homo sapiens, UniProt P17947 1-270)
# Outline: as §1
# [8] = target: SPIB (Homo sapiens, UniProt Q01892 1-262)
# Outline: as §1
# [9] = target: T6, ELK3 (Homo sapiens, UniProt P41970 1-407)
# T6 sequence: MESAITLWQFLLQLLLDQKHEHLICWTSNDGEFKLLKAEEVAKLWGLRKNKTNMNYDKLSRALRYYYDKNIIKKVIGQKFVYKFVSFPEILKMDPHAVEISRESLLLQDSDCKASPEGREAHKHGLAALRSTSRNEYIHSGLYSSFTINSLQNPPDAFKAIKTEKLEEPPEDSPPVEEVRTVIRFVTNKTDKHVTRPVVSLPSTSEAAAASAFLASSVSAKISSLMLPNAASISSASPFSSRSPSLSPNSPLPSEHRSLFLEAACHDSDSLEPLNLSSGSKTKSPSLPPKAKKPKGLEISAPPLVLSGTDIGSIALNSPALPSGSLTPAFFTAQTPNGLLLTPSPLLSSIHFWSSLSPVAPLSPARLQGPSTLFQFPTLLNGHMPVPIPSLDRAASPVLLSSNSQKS
# Outline: as §1
# [10] = target: T7, FEV (Homo sapiens, UniProt Q99581 1-238)
# T7 sequence: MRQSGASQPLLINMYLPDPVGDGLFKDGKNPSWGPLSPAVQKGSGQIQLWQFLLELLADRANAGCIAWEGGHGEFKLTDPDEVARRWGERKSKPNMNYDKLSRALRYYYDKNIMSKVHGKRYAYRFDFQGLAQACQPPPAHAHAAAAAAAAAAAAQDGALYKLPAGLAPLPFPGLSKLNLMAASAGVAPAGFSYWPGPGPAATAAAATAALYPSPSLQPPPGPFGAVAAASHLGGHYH
# Outline: as §1
# [11] = target: ETV5 (Homo sapiens, UniProt P41161 1-510)
# Outline: as §1
# [12] = target: T8, SPIC (Homo sapiens, UniProt Q8N5J4 1-248)
# T8 sequence: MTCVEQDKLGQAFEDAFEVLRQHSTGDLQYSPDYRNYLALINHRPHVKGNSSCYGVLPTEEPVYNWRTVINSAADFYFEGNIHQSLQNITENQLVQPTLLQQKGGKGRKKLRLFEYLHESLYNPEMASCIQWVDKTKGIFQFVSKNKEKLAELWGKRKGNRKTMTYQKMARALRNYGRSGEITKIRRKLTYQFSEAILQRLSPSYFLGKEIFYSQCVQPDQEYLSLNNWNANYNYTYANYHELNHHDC
# Outline: as §1
# [13] = target: ELF4 (Homo sapiens, UniProt Q99607 1-663)
# Outline: as §1
# [14] = target: ETV1 (Homo sapiens, UniProt P50549 1-477)
# Outline: as §1
# [15] = target: T9, ERF (Homo sapiens, UniProt P50548 1-548)
# T9 sequence: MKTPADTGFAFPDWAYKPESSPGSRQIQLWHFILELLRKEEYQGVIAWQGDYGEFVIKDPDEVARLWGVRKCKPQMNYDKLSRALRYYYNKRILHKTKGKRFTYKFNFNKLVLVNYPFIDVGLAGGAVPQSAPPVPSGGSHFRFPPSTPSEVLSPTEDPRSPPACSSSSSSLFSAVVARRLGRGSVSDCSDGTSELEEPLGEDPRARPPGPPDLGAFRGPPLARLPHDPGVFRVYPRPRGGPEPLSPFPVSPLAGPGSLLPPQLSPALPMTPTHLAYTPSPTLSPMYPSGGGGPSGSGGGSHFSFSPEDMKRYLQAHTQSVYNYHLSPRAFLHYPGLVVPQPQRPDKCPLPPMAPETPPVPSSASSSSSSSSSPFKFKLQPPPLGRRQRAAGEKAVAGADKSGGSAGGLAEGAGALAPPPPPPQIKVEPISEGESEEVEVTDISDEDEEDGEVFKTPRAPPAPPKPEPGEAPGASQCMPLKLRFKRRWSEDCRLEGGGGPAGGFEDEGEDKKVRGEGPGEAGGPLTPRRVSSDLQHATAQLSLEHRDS
# Outline: as §1
# [16] = target: T10, ETV3L (Homo sapiens, UniProt Q6ZN32 1-361)
# T10 sequence: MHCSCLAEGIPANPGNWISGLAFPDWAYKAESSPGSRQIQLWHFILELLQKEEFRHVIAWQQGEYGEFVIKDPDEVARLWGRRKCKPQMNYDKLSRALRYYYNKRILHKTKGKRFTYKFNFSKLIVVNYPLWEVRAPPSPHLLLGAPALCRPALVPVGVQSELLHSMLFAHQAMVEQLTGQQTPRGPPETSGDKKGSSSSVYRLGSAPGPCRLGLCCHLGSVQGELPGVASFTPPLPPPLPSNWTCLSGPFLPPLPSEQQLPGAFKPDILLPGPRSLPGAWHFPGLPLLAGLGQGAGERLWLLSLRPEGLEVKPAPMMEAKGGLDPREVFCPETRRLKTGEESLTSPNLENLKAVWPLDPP
# Outline: as §1
# [17] = target: T11, ETS2 (Homo sapiens, UniProt P15036 1-469)
# T11 sequence: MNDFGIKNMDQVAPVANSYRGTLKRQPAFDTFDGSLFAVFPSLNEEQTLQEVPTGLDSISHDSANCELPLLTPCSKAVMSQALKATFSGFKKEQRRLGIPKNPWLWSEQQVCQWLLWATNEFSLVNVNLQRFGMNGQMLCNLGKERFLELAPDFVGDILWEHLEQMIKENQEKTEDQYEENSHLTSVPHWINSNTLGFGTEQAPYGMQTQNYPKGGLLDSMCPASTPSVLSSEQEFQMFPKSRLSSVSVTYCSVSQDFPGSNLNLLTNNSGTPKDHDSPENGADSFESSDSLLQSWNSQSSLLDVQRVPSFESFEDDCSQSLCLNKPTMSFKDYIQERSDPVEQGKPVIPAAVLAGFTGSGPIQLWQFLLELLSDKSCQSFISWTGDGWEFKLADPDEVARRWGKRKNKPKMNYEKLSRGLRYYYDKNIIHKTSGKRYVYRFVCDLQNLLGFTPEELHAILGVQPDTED
# Outline: as §1
# [18] = target: T12, ETV3 (Homo sapiens, UniProt P41162-2 1-143)
# T12 sequence: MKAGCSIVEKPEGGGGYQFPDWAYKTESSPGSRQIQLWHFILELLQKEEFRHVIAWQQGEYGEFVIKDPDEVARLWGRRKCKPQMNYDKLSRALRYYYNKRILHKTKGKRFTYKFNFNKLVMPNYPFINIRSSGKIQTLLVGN
# Outline: as §1
# [19] = target: ETV6 (Homo sapiens, UniProt P41212 1-452)
# Outline: as §1
# ETV6, sequence (P41212 whole entry): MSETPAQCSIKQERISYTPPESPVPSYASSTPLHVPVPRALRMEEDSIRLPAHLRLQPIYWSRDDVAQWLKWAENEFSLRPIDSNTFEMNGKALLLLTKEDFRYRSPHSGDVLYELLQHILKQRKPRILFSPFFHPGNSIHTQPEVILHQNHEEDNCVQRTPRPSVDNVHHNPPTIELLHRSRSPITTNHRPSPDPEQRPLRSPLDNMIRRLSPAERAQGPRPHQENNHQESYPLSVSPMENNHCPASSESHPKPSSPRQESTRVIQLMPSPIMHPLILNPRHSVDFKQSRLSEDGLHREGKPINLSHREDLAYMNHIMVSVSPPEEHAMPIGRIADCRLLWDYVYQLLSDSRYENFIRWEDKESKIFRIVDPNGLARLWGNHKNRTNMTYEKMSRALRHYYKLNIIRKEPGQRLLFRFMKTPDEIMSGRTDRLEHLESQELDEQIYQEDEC
# ELF1, sequence (P32519 whole entry): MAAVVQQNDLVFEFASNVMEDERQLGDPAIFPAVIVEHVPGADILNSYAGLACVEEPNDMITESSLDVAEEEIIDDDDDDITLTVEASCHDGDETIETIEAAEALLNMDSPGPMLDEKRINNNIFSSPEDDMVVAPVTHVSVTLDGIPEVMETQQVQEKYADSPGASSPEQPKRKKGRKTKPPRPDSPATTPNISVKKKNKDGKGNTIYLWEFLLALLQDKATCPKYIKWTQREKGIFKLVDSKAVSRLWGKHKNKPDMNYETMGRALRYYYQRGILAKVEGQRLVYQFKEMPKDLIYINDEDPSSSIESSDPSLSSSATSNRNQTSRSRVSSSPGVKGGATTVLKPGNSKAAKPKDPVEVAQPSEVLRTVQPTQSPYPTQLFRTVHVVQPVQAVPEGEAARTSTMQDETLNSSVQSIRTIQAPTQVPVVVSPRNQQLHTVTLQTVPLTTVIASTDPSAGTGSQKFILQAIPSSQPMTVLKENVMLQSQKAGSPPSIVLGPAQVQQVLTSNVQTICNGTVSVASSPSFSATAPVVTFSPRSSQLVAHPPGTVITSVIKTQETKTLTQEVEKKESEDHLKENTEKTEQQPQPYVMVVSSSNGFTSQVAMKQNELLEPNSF
# ETV5, sequence (P41161 whole entry): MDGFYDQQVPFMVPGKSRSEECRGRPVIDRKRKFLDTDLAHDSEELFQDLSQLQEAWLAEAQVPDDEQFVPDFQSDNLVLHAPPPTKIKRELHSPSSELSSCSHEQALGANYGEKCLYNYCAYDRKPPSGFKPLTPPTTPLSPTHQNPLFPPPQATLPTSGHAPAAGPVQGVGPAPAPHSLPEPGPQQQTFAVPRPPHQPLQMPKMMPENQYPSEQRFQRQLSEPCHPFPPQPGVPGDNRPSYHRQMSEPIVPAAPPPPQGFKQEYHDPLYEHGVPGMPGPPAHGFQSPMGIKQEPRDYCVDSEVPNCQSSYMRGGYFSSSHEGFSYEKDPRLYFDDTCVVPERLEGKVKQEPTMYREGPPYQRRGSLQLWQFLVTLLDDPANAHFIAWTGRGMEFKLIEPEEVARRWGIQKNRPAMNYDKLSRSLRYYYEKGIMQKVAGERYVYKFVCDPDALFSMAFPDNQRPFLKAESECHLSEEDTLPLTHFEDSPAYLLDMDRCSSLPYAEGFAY
# ETV1, sequence (P50549 whole entry): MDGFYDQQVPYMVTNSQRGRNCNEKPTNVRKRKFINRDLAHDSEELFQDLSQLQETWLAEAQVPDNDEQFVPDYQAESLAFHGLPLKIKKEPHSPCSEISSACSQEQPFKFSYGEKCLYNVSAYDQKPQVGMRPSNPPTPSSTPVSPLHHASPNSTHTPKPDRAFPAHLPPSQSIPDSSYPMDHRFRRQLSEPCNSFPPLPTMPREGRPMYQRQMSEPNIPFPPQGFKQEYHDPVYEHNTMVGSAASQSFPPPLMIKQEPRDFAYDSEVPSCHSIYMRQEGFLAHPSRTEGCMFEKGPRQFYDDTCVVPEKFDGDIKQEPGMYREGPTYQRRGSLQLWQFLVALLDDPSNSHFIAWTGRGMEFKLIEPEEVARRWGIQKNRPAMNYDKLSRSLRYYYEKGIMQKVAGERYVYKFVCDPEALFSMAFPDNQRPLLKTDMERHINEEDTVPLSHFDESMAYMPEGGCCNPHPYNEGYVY
# ELF4, sequence (Q99607 whole entry): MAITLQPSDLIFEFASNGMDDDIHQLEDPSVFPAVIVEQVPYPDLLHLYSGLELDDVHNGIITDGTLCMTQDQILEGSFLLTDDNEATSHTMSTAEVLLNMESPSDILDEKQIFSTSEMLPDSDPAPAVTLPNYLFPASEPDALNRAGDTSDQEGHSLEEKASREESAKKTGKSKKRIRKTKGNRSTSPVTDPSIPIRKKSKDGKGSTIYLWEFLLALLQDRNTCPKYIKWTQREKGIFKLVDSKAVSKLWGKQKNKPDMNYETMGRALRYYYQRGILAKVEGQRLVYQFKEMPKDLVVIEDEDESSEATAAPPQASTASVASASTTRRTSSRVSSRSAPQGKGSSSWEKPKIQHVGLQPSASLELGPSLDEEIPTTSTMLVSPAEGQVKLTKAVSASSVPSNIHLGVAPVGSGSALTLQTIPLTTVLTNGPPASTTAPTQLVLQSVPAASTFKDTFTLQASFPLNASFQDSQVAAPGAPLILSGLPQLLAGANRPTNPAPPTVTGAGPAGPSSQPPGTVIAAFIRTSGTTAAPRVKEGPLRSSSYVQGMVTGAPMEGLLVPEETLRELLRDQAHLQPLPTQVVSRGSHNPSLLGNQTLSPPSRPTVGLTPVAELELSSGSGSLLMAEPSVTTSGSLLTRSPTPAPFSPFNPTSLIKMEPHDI
# SPIB, sequence (Q01892 whole entry): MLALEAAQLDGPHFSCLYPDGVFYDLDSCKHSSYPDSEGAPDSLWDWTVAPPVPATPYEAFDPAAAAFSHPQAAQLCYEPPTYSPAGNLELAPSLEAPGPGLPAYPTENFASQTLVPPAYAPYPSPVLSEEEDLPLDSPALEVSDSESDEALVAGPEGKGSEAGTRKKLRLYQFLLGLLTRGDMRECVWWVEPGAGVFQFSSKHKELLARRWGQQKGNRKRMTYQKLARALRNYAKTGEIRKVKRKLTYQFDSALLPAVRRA
sequence,measurement,setting,value
GCCCAC,binding signal,[1],"1.09 fold enrichment (6-mer frequency, TF over GST control)"
same,binding signal,[2],"1.18 fold enrichment (6-mer frequency, TF over GST control)"
same,binding signal,[3],"1.06 fold enrichment (6-mer frequency, TF over GST control)"
same,binding signal,[4],"1.06 fold enrichment (6-mer frequency, TF over GST control)"
same,binding signal,[5],"1.1 fold enrichment (6-mer frequency, TF over GST control)"
same,binding signal,[6],"1.13 fold enrichment (6-mer frequency, TF over GST control)"
same,binding signal,[7],"1.07 fold enrichment (6-mer frequency, TF over GST control)"
same,binding signal,[8],"1.12 fold enrichment (6-mer frequency, TF over GST control)"
same,binding signal,[9],"1.03 fold enrichment (6-mer frequency, TF over GST control)"
same,binding signal,[10],"1.12 fold enrichment (6-mer frequency, TF over GST control)"
same,binding signal,[11],"1.16 fold enrichment (6-mer frequency, TF over GST control)"
same,binding signal,[12],"1.13 fold enrichment (6-mer frequency, TF over GST control)"
same,binding signal,[13],"1.18 fold enrichment (6-mer frequency, TF over GST control)"
same,binding signal,[14],"1 fold enrichment (6-mer frequency, TF over GST control)"
same,binding signal,[15],"1.09 fold enrichment (6-mer frequency, TF over GST control)"
same,binding signal,[16],"1.04 fold enrichment (6-mer frequency, TF over GST control)"
same,binding signal,[17],"1.04 fold enrichment (6-mer frequency, TF over GST control)"
same,binding signal,[18],"1.09 fold enrichment (6-mer frequency, TF over GST control)"
same,binding signal,[19],"1.05 fold enrichment (6-mer frequency, TF over GST control)"
